From PubChem BioAssay (NCATS)
Records with an inconclusive call do not appear. Where a call stands in place of a potency, no number is given. Values without a mark were called inactive. Active and inactive are the calls of the source. Calls come from the whole dose curve; as a rule, active = well fitted cell-killing curve with a large enough effect; inconclusive = small, poorly fitted or top-dose-only effect, or effect the other way; inactive = no such curve, though single readings can be large or run the other way.

experiment: Viability qHTS for spleen associated tyrosine kinase inhibitor (SYKi) drug resistant MV4-11 cells (AID 1963824); conditions: SYKi-resistant MV4-11 viability, CellTiter-Glo, 72 h; series mostly up to 45 µM; note: nearly all actives have a fitted effect of over 35% in size
Method in brief: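 SYK-inhibitor-resistant MV4-11 AML cells were seeded at 500 per well onto compound and cultured 72 hours (37 °C, 5% CO2). CellTiter-Glo was then added, and after 10 min at room temperature, luminescence gave viability.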
Potency is the fitted concentration of half-maximal effect.

Row | Structure (SMILES) | Potency | viability, % of control
1 | O=C(O)CCC(=O)O | inactive | –
2 | Nc1nonc1-c1nc2cnccc2n1C1CC1 | 2.31 µM (active) | –
3 | COc1cc(/C=C/C=O)cc(OC)c1O[C@@H]1O[C@H](CO)[C@@H](O)[C@H](O)[C@H]1O | inactive | –
4 | C=CC1C(O[C@@H]2O[C@H](CO)[C@@H](O)[C@H](O)[C@H]2O)OC=C(C(=O)OC)C1Cc1nccc2c1[nH]c1ccccc12 (stereo not given in full) | 3.99 µM (active) | –
5 | CN1CC[C@@H](c2c(O)cc(O)c3c(=O)cc(-c4ccc(C(F)(F)F)cc4Cl)oc23)[C@@H]1CO | 18.4 µM (active) | –
6 | C=C(C)C1CCC2(C(=O)O[C@@H]3O[C@H](CO[C@@H]4O[C@H](CO)[C@@H](O)[C@H](O)[C@H]4O)[C@@H](O)[C@H](O[C@@H]4O[C@@H](C)[C@H](O)[C@@H](O)[C@H]4O)[C@H]3O)CCC3(C(=O)O)C(CCC4C5(C)CCC(O)C(C)(C)C5CCC43C)C12 (stereo not given in full) | – | 114% [at 9.25 µM]
7 | CC(NC(=O)c1ccccc1N)C(=O)O (stereo not given) | inactive | –
8 | CC1(C)CCC[C@@]2(C)C1[C@H](OC(=O)/C=C/C=C/C(=O)O)C=C1COC(=O)[C@@]12O (stereo not given in full) | inactive | –
9 | Cc1cc2ncc(C(=O)NCC(C)(C)NCC(=O)N3CCC[C@H]3C#N)cn2n1 | inactive | –
10 | C=CCN(/C=C1\C(=O)OC(COC)C2(C)C1=C(O)C(=O)C1=C2C(OC(C)=O)CC2(C)C(=O)CCC12)CC=C (stereo not given) | 20.6 µM (active) | –
11 | CC1(C)CC[C@]2(C(=O)O[C@@H]3O[C@H](CO)[C@@H](O)[C@H](O)[C@H]3O)CC[C@]3(C)C(=CCC4[C@@]5(C)CC[C@H](OC6OC(C(=O)O)C(OC7OC(CO)C(O)C(O)C7O)C(O)C6O)C(C)(C)C5CC[C@]43C)C2C1 (stereo not given in full) | – | 91.6% [at 9.25 µM]
12 | Cc1ccc(C(=O)Nc2noc3ccccc23)cc1 | 10.3 µM (active) | –
13 | O=C(/C=C\c1ccc(O)cc1)N[C@@H](Cc1ccc(O)cc1)C(=O)O | inactive | –
14 | COc1ccc2c(c1)C(C(=O)N(Cc1ccc(N(C)C)cc1)c1ccc(C(C)C)cc1)CCC2 (stereo not given) | 14.6 µM (active) | –
15 | CC1(C)C(O)CCC2(C)C1C(O)C=C1COC(=O)C12O (stereo not given) | inactive | –
16 | O=C(/C=C/c1ccccc1O)O[C@@H]1O[C@H](CO)[C@@H](O)[C@H](O)[C@H]1O | inactive | –
17 | OCC1=CC[C@@H]2C=CO[C@@H](O[C@@H]3O[C@H](CO)[C@@H](O)[C@H](O)[C@H]3O)[C@H]12 | inactive | –
18 | OCC(CO[C@@H]1O[C@H](CO)[C@@H](O)[C@H](O)[C@H]1O)c1ccc2c(c1)OCO2 (stereo not given in full) | inactive | –
19 | CCC(C)/C=C(C)/C=C/C1=CC2=C(Cl)C(=O)C(C)(OC(C)=O)C(=O)C2(O)C(OC)O1 (stereo not given) | 7.96 µM (active) | –
20 | C[C@@H]1CC[C@@]2(OC1)O[C@H]1C[C@H]3[C@@H]4CC=C5C[C@@H](O)CC[C@]5(C)[C@H]4CC[C@]3(C)[C@H]1[C@@H]2C | inactive | –

Row | Structure (SMILES) | Potency | viability, % of control
21 | COC(O)(CC(C)C)C1Oc2cc(C)[nH]c(=O)c2O1 (stereo not given) | inactive | –
22 | COC(=O)C1=CO[C@@H](O[C@@H]2O[C@H](CO[C@@H]3O[C@H](COC(=O)/C=C/c4ccc(O)cc4)[C@@H](O)[C@H](O)[C@H]3O)[C@@H](O)[C@H](O)[C@H]2O)[C@@H]2C(CO)=CC[C@H]12 | inactive | –
23 | Cc1nc(CNc2ncnc3ccc(-c4ccc5c(c4)OCO5)cc23)cs1 | 23.1 µM (active) | –
24 | C/C=C/C=C/C=C/C(=O)O[C@@H]1[C@@H](OC)C2=C(C(=O)N(C(CCC(=O)O)C(=O)O)C2)[C@@]2(C)CCCC(C)(C)[C@H]12 (stereo not given in full) | inactive | –
25 | c1cc(CN2CCCCC2)cc(OCCCNc2nc3ccccc3s2)c1 | 21.1 µM (active) | –
26 | CCOC(=O)c1cnn(-c2ccccc2)c1NC(=O)c1cc2nc(-c3ccco3)cc(C(F)(F)Cl)n2n1 | inactive | –
27 | CC1(C)[C@@H](O)CC[C@]2(C)[C@H]3CC=C4[C@@H]5C[C@](C)(C(=O)O)CC[C@]5(C)CC[C@@]4(C)[C@]3(C)CC[C@@H]12 | inactive | –
28 | CC(=O)c1c(OCCN2CCCCC2)c(OCCC(C)c2ccc(F)cc2)c2oc(C)nc2c1C (stereo not given) | 7.31 µM (active) | –
29 | CCC/C=C1\OC(=O)C2=C1CCC(O)C2O (stereo not given) | inactive | –
30 | COc1cc(C2Oc3c(OC)cc(CCCO)cc3C2CO)ccc1O[C@H]1O[C@H](C)[C@@H](O)[C@H](O)[C@@H]1O (stereo not given in full) | inactive | –
31 | COc1ccc2[nH]c3c(-c4cccc5ccccc45)nccc3c2c1 | 0.82 µM (active) | –
32 | CNCc1cc(-c2ccccc2F)n(S(=O)(=O)c2cccnc2)c1 | 13 µM (active) | –
33 | C=C(C(=O)OC)C1C(O)CC2(C)C(O)CCC(=O)C2C1O (stereo not given) | inactive | –
34 | C=C[C@]1(C)C[C@H](O)[C@@H]2[C@H](OC(=O)[C@@H]2C)C1/C(C)=C/O[C@@H]1O[C@H](CO)[C@@H](O)[C@H](O)[C@H]1O (stereo not given in full) | inactive | –
35 | CC12CC34C=CC(=O)C(C)(CCC(=O)O)C3C(CC1C4)O2 (stereo not given) | inactive | –
36 | COC(=O)C12C(=O)C(C)=C(O)C1(C)C(C)=CC1C34CCC(OC3=O)C(C)(C)C4CCC12C (stereo not given) | inactive | –
37 | C[C@@H](O)[C@H](N)C(=O)N1CCC[C@H]1C(=O)N1CCC[C@H]1C(=O)N[C@H](C(N)=O)[C@@H](C)O | – | 81.3% [at 9.25 µM]
38 | CC1CCC2(C(=O)OC3OC(CO)C(O)C(O)C3O)CCC3(C(=O)O)C(=CCC4C5(C)CCC(OC6OC(C)C(O)C(O)C6O)C(C)(C)C5CCC43C)C2C1C (stereo not given) | inactive | –
39 | O=C(CCC1CCN(Cc2ccccc2)CC1)c1ccc2c(c1)NCCCC2 | 14.6 µM (active) | –
40 | CCC(=O)N1CCc2cc(OC)c(O)cc2C1 | inactive | –
